# Only some compounds are listed: those with a hit (about 21% of all), similar ones and a draw of the others.
# Pf growth 96h: P. falciparum growth inhibition at 96 hours; P. falciparum luciferase reporter growth, 96 h; Potency, µM (doses to about 28.7 µM), for the others: top-dose activity change, negative = inhibition, most hits filed as inhibitors; 320,000 tested, 6.9% active; active = well fitted inhibition curve with a large enough effect; inconclusive = small, poorly fitted or top-dose-only effect, or another doubt; inactive = no such curve, though single readings can be large or run the other way; note: potency is the fitted concentration of half-maximal effect; % is set by controls: 0 for no effect and ±100 for the full control effect
#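 96 h incubation, 37 C, 5% CO2, of luciferase-reporter P. falciparum-infected RBCs (2% hematocrit, 0.05% parasitemia final) with test compounds; endpoint luminescence.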
# CHX counter: counter-screen hit for Shiga toxin inhibitors, cycloheximide; max response, %; cell reporter, cycloheximide protein synthesis inhibition counterscreen; 300,000 tested, 12% active; AID 2314; in the data active = max response mostly above about 13%, no sharp cut-off; inactive = mostly below about 14%; note: read at 38.3 µM for the half of the compounds with a filed dose; 0% is about no effect
# NS1 inh: blocks influenza NS1 protein function; 270,000 tested, 0.4% active; AID 2326; Potency, µM (highest dose often 46.1 µM), for the others: at the top dose activity, positive = more growth; note: potency is the fitted concentration of half-maximal effect; actives are rising curves; nearly all actives have a fitted effect of over 50% in size
#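 S. cerevisiae expressing influenza A NS1, grown in glucose, washed, then diluted 1:100 into pH 6.0 -URA galactose medium with 23 nl compound. Growth recovery read as OD600; NS1-free strain serves as control.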
# SARS PLP yeast: inhibitors of SARS-CoV papain-like protease in yeast; AID 485353; 330,000 tested, 0.19% active; S. cerevisiae expressing SARS-CoV PLpro, growth rescue; Potency, µM (highest dose often 32.9 µM), inactives show top-dose activity, positive = growth rescue, most hits filed as activators; note: potency is the fitted concentration of half-maximal effect; 0% is about no effect; nearly all actives have a fitted effect of over 55% in size
# Shiga toxin inh: inhibitors of Shiga toxin in Vero cells; Vero cells, Shiga toxin protein synthesis inhibition reporter; inhibition, % at 38.7 µM; 290,000 tested, 9.2% active; in the data active = inhibition mostly above about 28%, no sharp cut-off; inactive = mostly below about 43%; note: 0% is about no effect
# Pf growth 48h: inhibits P. falciparum growth in the first generation, 48 h; P. falciparum luciferase growth in erythrocytes, 48 h; Potency, µM (series often up to 28.7 µM), without a hit: top-dose activity change, negative = inhibition, actives largely listed as inhibitors; 310,000 tested, 5.9% active; AID 504832; active = well fitted inhibition curve with a large enough effect; inconclusive = small, poorly fitted or top-dose-only effect, or another doubt; inactive = no such curve, though single readings can be large or run the other way; note: potency is the fitted concentration of half-maximal effect; % is set by controls: 0 for no effect and ±100 for the full control effect
#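 Luminescence readout; reporter = integrated firefly luciferase in P. falciparum. RBC culture at 2% hematocrit, 0.1% parasitemia final, 37 C/5% CO2; decreased signal taken as growth inhibition.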
# Numbers without * were called inactive; i = inactive; u = inconclusive; x = not tested or not shown. Unless noted, calls come from the whole dose curve.
SMILES,Pf growth 96h,CHX counter,NS1 inh,SARS PLP yeast,Shiga toxin inh,Pf growth 48h
COc1ccccc1N1CCN(C2CCN(C(=O)COc3cccc(C)c3)CC2)CC1,u,-4,-4%,-18%,-5,u
C=C(C)COc1ccc2c(C)c(CCC(=O)NC3CC3)c(=O)oc2c1,10µM*,22*,-31%,-5%,19,10µM*
CCC/C=C(\CCC)C(NS(=O)(=O)c1ccc(C(F)(F)F)cc1)c1ccccc1 (stereo unspecified),7.4µM*,8,-43%,-28%,11,9.3µM*
O=C(CSc1nnnn1-c1ccccc1)c1ccco1,0%,36*,x,-1%,27,44%
O=C(Nc1ccccc1Br)c1cc[n+]([O-])cc1,13%,-3,2%,-12%,-5,9%
CCC/C(C(=O)NCCO)=C1/c2ccccc2C(=O)N1c1ccccc1,x,x,x,-6%,x,x
Cc1cc(C(=O)COC(=O)c2ccccc2O)c(C)n1Cc1cccs1,x,3,3%,-1%,-8,-51%
N[C@@H](Cc1c[nH]c2cc([N+](=O)[O-])ccc12)C(=O)O,x,x,0%,x,x,x
COCCN(C(=O)c1ccc(N2CCCC2=O)cc1)c1c(N)n(Cc2ccccc2)c(=O)[nH]c1=O,53%,x,x,-6%,x,10%
Cc1ccc(-c2noc(CN(C(=O)c3cccs3)C(C)C)n2)cc1,15%,2,-47%,-3%,14,-10%
CS(=O)(=O)c1ccc2nc(NC(=O)c3cccs3)sc2c1,146%,-2,-8%,-11%,9,41%
CCC(=O)C1CCCN(C(=O)c2ccc(OC3CCN(C(=O)CCOC)CC3)cc2)C1 (stereo unspecified),20%,-2,13%,4%,14,7%
O=C(Cn1c(CO)nc2ccccc21)NCCc1ccc(F)cc1,15%,5,x,3%,-10,41%
CCCCOc1ccc(S(=O)(=O)N2CCN(c3ccc(N4CCN(CC)CC4)nn3)CC2)cc1,u,x,x,5%,x,12µM*
CCOC(=O)c1sc(=S)n(C)c1NC(=O)c1ccccc1C,-25%,-7,-1%,14%,-8,2%
N/C(=N\OCc1ccc([N+](=O)[O-])cc1)c1ccncc1,164%,27*,5%,-3%,58*,177%
Cn1c(Cn2c(=O)sc3ccccc32)nnc1SCc1ccccc1F,12µM*,-5,-8%,5%,-10,x
O=S(=O)(Nc1cc(Sc2cccc3cccnc23)c(O)c2ccccc12)c1ccccc1,243%,21,1%,-15%,53*,3.3µM*
O=C(Cn1cc([N+](=O)[O-])cn1)N1CCN(Cc2ccc3c(c2)OCO3)CC1,-7%,-2,1%,0%,-11,35%
CC(C)(C)n1nnnc1C(c1cccc(C#N)c1)N1CCCc2ccccc21 (stereo unspecified),23%,-1,u,-6%,-12,9.3µM*
COc1ccc2c(=O)c(-c3nc(C)cs3)coc2c1,-7%,45*,-30%,-12%,79*,221%
COc1cc(/C=C/C(=O)O)ccc1OCc1ccccc1C#N,7%,-2,-12%,26%,-2,7%
COC(=O)C1=C(c2ccc(Cl)c(C(F)(F)F)c2)C[C@@H]2CC[C@H]1N2C(=O)N1CCOCC1,u,x,x,-8%,x,u
COC(=O)c1ccc(-c2noc(CN(Cc3ccncc3)CC3CCCO3)n2)cc1 (stereo unspecified),-2%,-4,0%,0%,-11,u
Cc1cc(C)n2nc(N)c(N=Nc3cccc(Cl)c3)c2n1,26%,8,-8%,4%,16,3%
SMILES,Pf growth 96h,CHX counter,NS1 inh,SARS PLP yeast,Shiga toxin inh,Pf growth 48h
CSc1nsc(NC(=O)Cc2ccccc2)n1,24%,46*,-54%,-9%,86*,72%
Cn1c(=NC(=O)COc2ccccc2)sc2ccccc21,204%,42*,x,5%,78*,i
CCCn1c(-c2cc(OC)c(OC)c(OC)c2)nc2c1c(=O)[nH]c(=O)n2Cc1ccccc1,u,-5,12%,1%,-9,9.3µM*
Nc1cnc(CNc2ccccc2Cl)cn1,35%,14,2%,-2%,32*,51%
NC(CCl)=N[C@H]1CN2CCC1CC2,x,x,-4%,x,x,x
CC(=O)NS(=O)(=O)c1ccc(NC(=O)c2oc3c(Cl)cccc3c2C)cc1,47%,-2,-2%,0%,25,-12%
O=C(Nc1nc2c(cc3c4c(cccc42)CC3)s1)c1ccccc1Cl,-89%,10,5%,-17%,16,-12%
COc1ccc(C(=O)Nc2cccc(S(=O)(=O)NC3=NCCC3)c2)cc1OC,x,x,x,1%,x,x
CC(=O)C1C(c2ccccc2OC(F)F)NC(=O)NC1(O)C(F)(F)F (stereo unspecified),25%,-5,13%,3%,-10,53%
Cc1oc(-c2cccs2)nc1CN1CC[C@@](O)(c2ccccc2)[C@H]2CCCC[C@@H]21,3%,-1,-1%,0%,-7,0%
CCCC[C@@H]1CCCO[C@@](C(=O)NCc2ccccc2)(C(F)(F)F)C1,x,4,x,x,-1,x
CCN1CCN(c2ccc(NC(=O)c3ccc(F)cc3)cc2Cl)CC1,-34%,30*,x,5%,43*,u
CCOC(=O)NNC1CC(=O)N(c2ccc(OC)cc2)C1=O (stereo unspecified),-2%,-1,-3%,0%,-11,2%
CC(C)N1CCc2c(sc(NC(=S)NC(=O)c3ccccc3)c2C#N)C1,0.47µM*,45*,15%,-2%,39*,10µM*
CN(C)S(=O)(=O)c1ccc(/C(O)=C2/C(=O)C(=O)N(Cc3cccnc3)C2c2ccco2)cc1 (stereo unspecified),8.3µM*,-3,-2%,-1%,-2,29%
COc1cc2c(cc1OC)C(COc1ccc(C(C)C)cc1)NCC2 (stereo unspecified),12µM*,-2,-1%,0%,-3,u
Cc1cccc2c(=O)cc(C)n(CC(N)=O)c12,-15%,-3,3%,-1%,12,34%
Cc1cccc(C)c1OCc1nc2ccccc2c(=O)n1/N=C/c1ccc(OCC(=O)O)cc1,-14%,12,10%,-5%,39,-3%
Cc1ccc(C(=O)NCCNC(=O)c2cccnc2)cc1,-23%,-5,9%,0%,1,32%
Cn1nnnc1SCC(=O)Nc1nc2c(s1)CCCC2,351%,42*,6%,3%,70*,x
COc1ccc(CCNC(=O)CC2SC(=NCCc3ccccc3)NC2=O)cc1OC (stereo unspecified),9.3µM*,-3,14%,5%,6,13µM*
CC(=O)c1sc(NC(=O)c2ccccc2F)nc1-c1ccccc1,139%,43*,x,-4%,134*,i
N/C(Cc1cccc2ccccc12)=N\OC(=O)c1ccc(Br)o1,22%,18,x,-6%,47,u
Cc1ccc2c(c1)c(C)cc[n+]2Cc1ccccc1,0.19µM*,0,2%,23%,-5,0.37µM*
